DUSP1 inh: MKP-1 phosphatase inhibitors, primary screen, biochemical, in vitro | Dual specificity protein phosphatase 1 (Homo sapiens), P28562 | recombinant MKP-1, OMFP hydrolysis fluorescence | inhibition, %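 (compounds tested at a single concentration somewhere between 10 and 100 µM)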 | hit rate 0.15% among 65,000 | AID 374, 2006;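 active = inhibition above about 50%, limit read from the data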;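 note: 0% = DMSO max control wells and 100% = wells with enzyme stopped by NaOH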
WNV protease inh: inhibitors of WNV NS2B-NS3 protease, primary screen, biochemical, fluorogenic substrate | Genome polyprotein (West Nile virus), P06935 | fluorogenic substrate Ex360/Em465; hits give low values | AID 577, 2007 | hit rate 0.18% among 65,000 | z-score (test concentration not listed); in the data active = z-score below about -3
Cdc25B inh: inhibitors of Cdc25B phosphatase catalytic domain, primary screen, biochemical, OMFP fluorescence; M-phase inducer phosphatase 2 (Homo sapiens), P30305; recombinant Cdc25B, OMFP fluorescence Ex485/Em525; inhibition, %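 (compounds tested at 10 µM final in the well)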; hit rate 0.1% among 65,000; in the data active = inhibition above about 50%
MMP13 inh: human MMP13 inhibitors, primary screen, biochemical, FRET peptide cleavage. Collagenase 3 (Homo sapiens), P45452. MMP-13 fTHP FRET cleavage, Mca fluorescence. inhibition, % at 4 µM. hit rate 0.07% among 65,000. AID 570, 2006;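 active = inhibition above the mean of compound-free control plate wells plus 3 SD, cut at about 14% in these data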;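 note: 0% = DMSO wells and 100% = wells with reference MMP-13 inhibitor after basal subtraction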
BAP1 inh: inhibitors of BAP1 deubiquitinase, primary screen, biochemical, Ub-AMC fluorescence, kinetic | recombinant BAP1, Ub-AMC hydrolysis fluorescence kinetic; hits give low values | calls only at 20 µM | hit rate 0.48% among 72,000;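 active = activity remaining at or below 50% of control, provided the compound also passes the data quality filters; inactive = the rest, including low values that fail the filters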;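 note: 100% = DMSO wells rate and 0% = substrate alone blank rate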
Target sequence (Q92560 whole entry, looked up): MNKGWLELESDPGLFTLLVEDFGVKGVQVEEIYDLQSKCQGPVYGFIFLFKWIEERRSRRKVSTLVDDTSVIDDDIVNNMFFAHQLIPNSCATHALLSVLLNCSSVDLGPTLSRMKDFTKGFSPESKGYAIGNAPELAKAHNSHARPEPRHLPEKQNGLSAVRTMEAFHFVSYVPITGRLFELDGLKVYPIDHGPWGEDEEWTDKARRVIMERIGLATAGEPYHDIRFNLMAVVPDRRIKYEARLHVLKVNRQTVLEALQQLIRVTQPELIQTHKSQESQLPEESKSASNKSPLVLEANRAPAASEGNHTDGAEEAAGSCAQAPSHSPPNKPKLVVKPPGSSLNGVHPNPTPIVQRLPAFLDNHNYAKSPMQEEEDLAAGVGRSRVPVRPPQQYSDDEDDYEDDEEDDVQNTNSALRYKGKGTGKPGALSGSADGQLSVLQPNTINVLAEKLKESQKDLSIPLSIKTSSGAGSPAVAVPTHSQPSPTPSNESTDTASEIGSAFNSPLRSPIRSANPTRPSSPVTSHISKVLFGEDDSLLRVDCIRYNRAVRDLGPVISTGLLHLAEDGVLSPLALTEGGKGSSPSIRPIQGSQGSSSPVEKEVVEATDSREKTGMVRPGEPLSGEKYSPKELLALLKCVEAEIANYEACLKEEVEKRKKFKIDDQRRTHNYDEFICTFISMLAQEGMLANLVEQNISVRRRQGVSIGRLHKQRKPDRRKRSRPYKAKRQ
Redox 05 DTT: redox cycling H2O2 generation, 0.5 mM DTT, dose response, artefact control, biochemical, Cdc25B catalytic domain. EC50, µM. AID 682, 2007. shares compounds with Cdc25B inh. cell-free redox cycling H2O2 generation. hit rate 50% among 30; in the data active = EC50 below about 30 µM
Redox H2O2 1DTT: redox cycling H2O2 generation, 1 mM DTT, dose response, artefact control, biochemical, 1.0 mM DTT, Cdc25B catalytic domain; EC50, µM; 30 tested, under 10 active; cell-free redox cycling H2O2 generation; shares compounds with Cdc25B inh; in the data active = EC50 below about 50 µM
Redox H2O2: redox cycling hydrogen peroxide production, dose response, artefact control, biochemical, probe assessment | EC50, µM | shares compounds with DUSP1 inh | Redox cycling H2O2 generation, DTT, phenol red/HRP | 60 tested, under 10 active; call rule not given here
BAP1 inh confirm: BAP1 deubiquitinase inhibitors, hit retest, confirmation, orthogonal assay, biochemical, Ub-ethyl ester substrate, HPLC readout | shares compounds with BAP1 inh | hit rate 8% among 310 | purified BAP1, Ub-ethyl ester hydrolysis; hits give low values | AID 753, 2007 | % of control activity, % at 20 µM;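 active = percent of control activity at or below 60%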
Active calls of the source: *; i = inactive; ? = inconclusive; nt = no result shown; + = active, no number. Hits are enriched below; roughly 0.93% of the tested compounds scored in any of these assays.

SMILES	DUSP1 inh	WNV protease inh	Cdc25B inh	MMP13 inh	BAP1 inh	Redox H2O2	others
CCc1ccc(N/C(SCc2cccc(F)c2)=C(/C#N)C(=O)NCc2ccco2)cc1	5	-0.7	-26	10	+	nt	BAP1 inh confirm=111
O=C(Nc1ccccc1I)c1ccccc1Cl	nt	nt	nt	nt	i	nt
COc1ccc(Br)cc1/C=c1\sc2nc(-c3ccco3)nn2c1=O	58*	-3*	61*	-3	+	>50	Redox 05 DTT=>50;Redox H2O2 1DTT=>50;BAP1 inh confirm=75
O=C(Nc1ccc2nc(-c3ccco3)c(-c3ccco3)nc2c1)N1CCCCCC1	51*	-0.75	51*	2	nt	>50	Redox 05 DTT=>50;Redox H2O2 1DTT=>50
CC(=O)[C@H]1[C@@H]2C(=O)N(c3cccc(Cl)c3)C(=O)[C@@H]2[C@H]2c3ccccc3C=CN21	-4	-0.29	8	-2	nt	nt
CCCCCC#CCC#CCC#CCC#CCCCC(=O)O	29	-0.23	20	0	nt	>50
CC(=O)Oc1cc2sc3ccccc3[nH]c2c2c(=O)c3ccccc3c(=O)c12	nt	nt	nt	nt	i	nt
CCOC(=O)C1Cn2c(nc3c(c2=O)C(C)(C)Cc2ccccc2-3)S1 (configuration not stated)	0	0.22	0	-5	i	nt
Cc1cccc(NC(=O)c2cc(NC(=O)C3CCCCC3C(=O)O)ccc2N2CCCCC2)c1 (configuration not stated)	65*	0.92	10	-1	nt	>50
CCOC(=O)c1c(NC(=O)CSc2nc3c(c(=O)n(C)c(=O)n3C)n2CC)sc(C)c1C	24	-1.1	-15	-8	i	nt
CCOC(=O)c1c(NC(=O)CSc2nnc(CNc3ccc(F)cc3)o2)sc(C)c1C	27	-0.77	-21	6	+	nt	BAP1 inh confirm=?
CCOC(=O)c1[nH]c2ccc(OC)cc2c1NC(=O)c1ccc2c(c1)OCO2	16	0.61	-6	-9	nt	nt
CC(C)Cn1cc(C(=O)N2CCN(c3ccccn3)CC2)c2c3ccccc3n(C)c2c1=O	12	-0.42	4	-16	+	nt	BAP1 inh confirm=143
COc1ccc(-n2c(NC(=O)c3ccco3)c(C#N)c3nc4ccccc4nc32)cc1	24	0.77	6	-61	i	>50
Cc1ccc2cc(CN(Cc3ccccc3)Cc3nnnn3C3CCCC3)c(=O)[nH]c2c1	29	-0.2	-18	-1	+	nt	BAP1 inh confirm=90
CC(=O)[C@@H]1[C@@H]2C(=O)N(c3ccc(F)c(Cl)c3)C(=O)[C@@H]2C2c3ccccc3C=CN21 (some centres not stated)	20	0.15	14	-8	nt	>50
O=C(CN(c1cccc([N+](=O)[O-])c1)S(=O)(=O)c1ccccc1)Nc1cccc2ccccc12	nt	nt	nt	nt	i	nt
COc1ccc(C(=O)CSc2nc(C)cc(=O)[nH]2)cc1	4	0.08	-4	-10	i	nt
Nc1nnc(COc2ccc(Br)cc2)s1	nt	nt	nt	nt	i	nt
CCOC(=O)C1CCN(C(=O)Nc2ccc3nc(-c4ccco4)c(-c4ccco4)nc3c2)CC1	nt	nt	nt	2	nt	nt
CCOC(=O)c1sc(NC(=O)c2noc3c2CCCC3)c(C(=O)OCC)c1C	10	-0.48	-15	-2	+	nt	BAP1 inh confirm=i
COc1cccc(C2CC(c3cccc(C)c3)n3ncnc3N2)c1 (configuration not stated)	3	0.64	-39	-4	i	nt
Cc1ccc2[nH]c(=O)c(C(c3nnnn3CCc3ccccc3)N3CCOCC3)cc2c1 (configuration not stated)	17	-0.6	-4	-3	+	nt	BAP1 inh confirm=90
N#Cc1c(N)sc(=S)c2c1CCN(Cc1ccccc1)C2	100*	1.1	102*	-14	i	35*	Redox 05 DTT=13*;Redox H2O2 1DTT=24*
NC(=O)c1ccccc1NC(=O)C(Cc1ccccc1)N1C(=O)c2ccccc2C1=O (configuration not stated)	nt	nt	nt	nt	i	nt

Assay outcomes deposited in PubChem BioAssay by several laboratories.
